TDP1 cell CPT: growth inhibition of DT40 Tdp1-/-;hTDP1 cells with camptothecin (screen for TDP1 inhibitors); chicken DT40 Tdp1-/-;hTDP1 cells + 20 nM CPT, ATP luminescence, 48 h; Potency, µM (series often up to 46.2 µM), usual class: inhibitors; 420,000 compounds, 12% hits; AID 686979; further: nearly all actives have a fitted effect of over 55% in size
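Chicken DT40 Tdp1-/- cells complemented with human TDP1, 400 cells/well, exposed to compounds plus 20 nM camptothecin for at least 48 h at 37 C; viability read as ATP content by CellTiter-Glo luminescence.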
TDP1 inh: blocks human tyrosyl-DNA phosphodiesterase 1. Q9NUW8. recombinant TDP1, AlphaScreen DNA substrate cleavage. Potency, µM (top dose mostly 130 µM), most hits filed as inhibitors. 350,000 compounds, 0.28% hits; further: nearly all actives have a fitted effect of over 40% in size
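Steps: enzyme plus compound, 15 min RT; add biotin/phosphotyrosine-FITC oligonucleotide (15 nM final), react 5 min; add donor/acceptor beads (10 ug/ml final), 10 min; read AlphaScreen. Tdp1 at 1 nM final.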
DT40 TDP1 no CPT: qHTS for Inhibitors of human tyrosyl-DNA phosphodiesterase 1 (TDP1): qHTS in cells in absence of CPT. DT40 Tdp1-/- hTDP1 cells, no CPT, ATP luminescence, 48 h. Potency, µM (highest dose often 46.2 µM), actives largely listed as inhibitors. 420,000 compounds, 15% hits; further: nearly all actives have a fitted effect of over 55% in size
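Stably hTDP1-transfected Tdp1-null chicken DT40 cells were treated with library compounds minus camptothecin and grown for at least 48 hr at 37 °C, after which cellular ATP was quantified by luminescence.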
ClpP mod: qHTS Assay for Activators of ClpP; ATP-dependent Clp protease proteolytic subunit (Bacillus subtilis (strain 168)), P80244; Potency, µM (titrated, usually from 57.5 µM); purified B. subtilis ClpP, FRET peptide cleavage, 20 min; 340,000 compounds, 1.9% hits; active means well fitted falling curve with a large enough effect; inconclusive means small, poorly fitted or top-dose-only effect; inactive means no such curve, though single readings can be large or run the other way; further: the source files actives as falling curves though it sought activators and does not explain the sign; nearly all actives have a fitted effect of over 65% in size
Target sequence (P80244 whole entry, looked up): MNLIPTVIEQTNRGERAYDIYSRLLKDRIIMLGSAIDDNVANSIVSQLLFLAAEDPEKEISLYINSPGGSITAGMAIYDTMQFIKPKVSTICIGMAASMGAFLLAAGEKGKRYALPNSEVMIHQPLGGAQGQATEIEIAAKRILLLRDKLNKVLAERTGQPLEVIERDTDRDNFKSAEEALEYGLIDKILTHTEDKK
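Buffer: 100 mM Tris/HCl pH8, 100 mM KCl, 0.05% low protease BSA, 2.5% glycerol, 0.01% Tween-20. ClpP 10 microg/mL final; 20 min RT; delta FRET normalized to ADEP and DMSO controls.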
Hits are given with their value; i = inactive; ? = inconclusive; nt = not tested or not shown. Only some compounds are listed: those with a hit (about 17% of all), similar ones and a draw of the others. Unless noted, the call rests on the fitted dose curve; in most records, active means well fitted curve in the direction sought with a large enough effect; inconclusive means small, poorly fitted or top-dose-only effect, or another doubt; inactive means no such curve, though single readings can be large; an effect the other way counts as inactive or inconclusive.

SMILES	TDP1 cell CPT	TDP1 inh	DT40 TDP1 no CPT	ClpP mod
O=C(O)c1ccc(/C=N/n2cc(-c3ccccc3)[nH]c2=S)cc1	i	i	i	i
COc1ccc(N2CCN(c3ncnc4sc(C(=O)NCC5CCCO5)c(C)c34)CC2)cc1 (stereo not given)	?	nt	23µM	nt
Cc1c2cnn(CC(=O)N3CCCCC3)c(=O)c2c(C)n1Cc1ccc(F)cc1	?	i	?	i
CCN(CC)C(=O)[C@H]1CC(CC(=O)NCCCOC)C(=O)N2CCc3c([nH]c4ccccc34)[C@]12C (stereo not given in full)	i	i	i	i
N#CCCn1c(SCC(=O)c2c[nH]c3ccccc23)nc2ccccc21	23µM	i	18µM	i
COC(=O)c1ccc2nc(-c3ccco3)c(Cc3ccccc3)n2c1	26µM	nt	21µM	i
COc1ccc(C(=O)N2CCC3(CC2)CN(c2ccncc2)C3)cc1	i	nt	?	nt
COc1ccc(C(O)C(CN2CCOCC2)c2ccccc2)cc1F (stereo not given)	i	i	i	i
CC(C)(C)CC(C)(C)NC(=O)Nc1cccc([N+](=O)[O-])c1	?	i	16.4µM	i
COc1ccc(NCc2cc3cc(OC)ccc3[nH]c2=O)cc1	8.2µM	i	23µM	?
CCCc1cc2c(c(NC(C)=O)n1)c(=O)oc1ccccc12	i	i	?	31.6µM
CN(C)c1ccc(/C=C/c2cc3ccccc3c[n+]2C)cc1	0.089µM	nt	0.1µM	i
Cc1ccc(CNC(=O)CN2C(=O)CCn3nc(-c4ccccc4)cc32)cc1	i	i	i	i
Cc1c(NC(=O)CN2C(=O)NC3(CCC(C)CC3)C2=O)c(=O)n(-c2ccccc2)n1C (stereo not given)	i	i	i	nt
O=S1(=O)Nc2c(ccc3cccnc23)-c2ccccc21	1.2µM	i	1.5µM	i
CCOc1ccccc1CNC(=O)C1CCN(C(=O)N2CC(C)Oc3ccc(C)cc32)CC1 (stereo not given)	21µM	nt	?	i
CCc1ccc(NC(=O)CSc2nnc(-c3ccccc3)n2CC)cc1	i	nt	i	i
COc1ccc(-c2oc(=O)c3cc(OC)c(OC)cc3c2-c2cc(F)cc(OC)c2)cc1	?	i	18µM	20µM
COCC(=O)Oc1c(Sc2ccc(C)cc2)c(C)nn1C(C)(C)C	i	i	i	i
Cc1sc(-n2c(C)cc(/C=C3\SC(=S)NC3=O)c2C)c(C#N)c1C	?	i	i	i
Nc1sc(-c2ccccc2)n[n+]1Cc1cccc2cccnc12	?	i	23.1µM	i
Cc1cccc(C)c1NC(=O)c1oc2c(c1C)-c1nn(Cc3ccccc3)cc1CC2	18.4µM	i	14.6µM	i
Cc1nc2sccn2c1CN1CCOc2ccc(CN3C[C@@H](C)O[C@@H](C)C3)cc2C1	10µM	nt	8.2µM	nt
O=C(Nc1ccc(Cl)cc1)c1cc(S(=O)(=O)N2CCCc3ccccc32)ccc1F	16.4µM	i	14.6µM	i
COc1cccc(-n2cc(C(=O)Nc3ccccc3C(N)=O)c3ccccc3c2=O)c1	?	i	10.3µM	i
SMILES	TDP1 cell CPT	TDP1 inh	DT40 TDP1 no CPT	ClpP mod
NCCCN(Cc1ccccc1)c1ccc(Br)cn1	11µM	nt	?	i
COc1ccccc1C(CNC(=O)CCNC(=O)c1ccccc1Cl)N1CCCC1 (stereo not given)	i	nt	i	nt
CN1C[C@@H]2[C@@H]3C(=O)N(Cc4ccccc4)C(=O)[C@@H]3[C@](C)(C1=O)N2C(=O)c1ccccc1	i	nt	i	i
CCN(C(=O)C1CSC2(C)CCC(=O)N12)c1nc2c(C)cccc2s1 (stereo not given)	?	i	i	i
CCN(c1ccc(OC)cc1)S(=O)(=O)N1CCCC(C(=O)NCc2ccc(OC(C)C)cc2)C1 (stereo not given)	20.6µM	nt	14.6µM	i
Cc1ccc(-c2nc3cc(Cl)ccc3o2)cc1NC(=O)COc1ccc(F)cc1	i	i	i	i
CCOc1cc(CNc2ncnc3nc[nH]c23)ccc1OC	?	i	25.9µM	i
CC(=O)N1CCC2(CCCN(c3ccc(-c4ccccc4)cc3)C2)CC1	?	nt	16µM	nt
O=C(COc1ccc(Br)cc1)Nc1ccc(-c2nnc(-c3ccco3)o2)cc1	?	i	?	10µM
COc1ccc(OC)c(-c2cc(C(=O)N/N=C(\C)c3cccnc3)c3ccccc3n2)c1	14.6µM	i	?	i
O=C(COC(=O)COc1ccccc1)Nc1ncc(Cl)cc1Cl	i	i	i	i

Screens: PubChem, National Center for Advancing Translational Sciences (NCATS)
